The values below come from PubChem BioAssay (EPA / NIEHS).

Details in all cases: mRNA level, 48 h; actives raise or lower the signal
Read-out in test [1]: Bcl-2 (BID) gene, BID (gene 637)
The test is described as follows: LTEA_HepaRG_BID: Life Technologies and Expression Analysis (LTEA) Assay for Bcl-2 (BID) gene using HepaRG (AID 2283476). The method, boiled down: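 Gene expression by qRT-PCR in HepaRG cells after 48 h exposure, duplicate wells, eight half-log concentrations topping at 100 uM in 0.5% DMSO. Normalized to ACTB, GAPDH, POLR2A; bidirectional fitting relative to DMSO.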

Read-out in another test: Caspase-3 (Homo sapiens) (UniProt P42574)
The test is described as follows: LTEA_HepaRG_CASP3: Life Technologies and Expression Analysis (LTEA) Assay for cysteine-aspartic acid protease (CASP3) using HepaRG (AID 2283477). In outline:
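In HepaRG liver cells dosed for 48 h at up to 100 uM (eight-point, duplicate), CASP3 expression changes are scored by qRT-PCR. Activity is fitted in both directions with 0.5% DMSO as baseline.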

Read-out in test [2]: Cytochrome P450 (CYP24A1), CYP24A1 (gene 1591)
Nature of the test: LTEA_HepaRG_CYP24A1: Life Technologies and Expression Analysis (LTEA) Assay for Cytochrome P450 (CYP24A1) using HepaRG (AID 2283478). The method, boiled down:
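Human liver HepaRG cultures receive each chemical for 48 h across an eight-point half-log series topping at 100 uM in 0.5% DMSO. Induction or suppression of CYP24A1 mRNA is scored relative to vehicle after housekeeping-gene normalization.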

Read-out in test [3]: Cytochrome P450 (CYP1A2), CYP1A2 (gene 1544)
The test is described as follows: LTEA_HepaRG_CYP1A2: Life Technologies and Expression Analysis (LTEA) Assay for Cytochrome P450 (CYP1A2) using HepaRG (AID 2283479). In outline:
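Assesses CYP1A2 mRNA in human HepaRG liver cells after 48 h chemical exposure at up to 100 uM. Values come from qRT-PCR with bidirectional curve fitting relative to DMSO.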

Read-out in test [4]: cysteine-aspartic acid protease (CASP8), CASP8 (gene 841)
Nature of the test: LTEA_HepaRG_CASP8: Life Technologies and Expression Analysis (LTEA) Assay for cysteine-aspartic acid protease (CASP8) using HepaRG (AID 2283480). In outline: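 Differentiated HepaRG cells in serum-free induction medium, 48 h exposure, eight-point half-log series from 100 uM in 0.5% DMSO, duplicates. CASP8 mRNA by qRT-PCR, normalized to ACTB, GAPDH, POLR2A; bidirectional fit versus DMSO.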

Read-out in test [5]: Cytochrome P450 (CYP2B6), CYP2B6 (gene 1555)
The test is described as follows: LTEA_HepaRG_CYP2B6: Life Technologies and Expression Analysis (LTEA) Assay for Cytochrome P450 (CYP2B6) using HepaRG (AID 2283481). The method, boiled down: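 Using 48 h treatment of HepaRG cells in serum-free induction medium, concentrations spanned half-log steps from 100 uM in 0.5% DMSO vehicle. CYP2B6 mRNA induction or loss is scored by qRT-PCR against DMSO.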

Read-out in test [6]: Cytochrome P450 2C19 (Homo sapiens) (UniProt P33261)
Nature of the test: LTEA_HepaRG_CYP2C19: Life Technologies and Expression Analysis (LTEA) Assay for CYP2C19 using HepaRG (AID 2283482). In outline:
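Human HepaRG liver cells received test chemicals for 48 h (highest 100 uM, half-log dilutions in 0.5% DMSO). CYP2C19 mRNA induction or loss is read by multiplexed qRT-PCR and fitted in both directions versus vehicle.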

Read-out in a further test: CYP2C8 (gene 1558)
The test is described as follows: LTEA_HepaRG_CYP2C8: Life Technologies and Expression Analysis (LTEA) Assay for CYP2C8 using HepaRG (AID 2283483). The method, boiled down: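 Differentiated HepaRG cells in serum-free induction medium exposed 48 h in duplicate to 8 half-log concentrations from 100 uM in 0.5% DMSO. CYP2C8 mRNA by qRT-PCR normalized to ACTB, GAPDH, POLR2A; bidirectional fit versus DMSO.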

Read-out in another test: CYP2C9 (gene 1559)
Nature of the test: LTEA_HepaRG_CYP2C9: Life Technologies and Expression Analysis (LTEA) Assay for CYP2C9 using HepaRG (AID 2283484). In outline:
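Differentiated human HepaRG cells in serum-free induction medium were exposed 48 h to chemicals in 8-point half-log series from 100 uM (0.5% DMSO), in duplicate. CYP2C9 mRNA was measured by qRT-PCR, normalized to ACTB/GAPDH/POLR2A, with bidirectional fitting versus DMSO.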

Read-out in a further test: CYP2E1 (gene 1571)
Nature of the test: LTEA_HepaRG_CYP2E1: Life Technologies and Expression Analysis (LTEA) Assay for CYP2E1 using HepaRG (AID 2283485). The method, boiled down:
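HepaRG cells, plated 48 h, then exposed 48 h in serum-free induction medium to eight half-log concentrations from 100 uM in 0.5% DMSO, duplicate. CYP2E1 mRNA by qRT-PCR, normalized to ACTB/GAPDH/POLR2A; bidirectional fit versus DMSO.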

Read-out in a further test: CYP4A11 (gene 1579)
The test is described as follows: LTEA_HepaRG_CYP4A11: Life Technologies and Expression Analysis (LTEA) Assay for CYP4A11 using HepaRG (AID 2283486). The method, boiled down: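 Readout is CYP4A11 mRNA induction or suppression (qRT-PCR, ACTB/GAPDH/POLR2A normalization) in human HepaRG cells after 48 h chemical treatment, concentrations to 100 uM in 0.5% DMSO, fitted bidirectionally against vehicle.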

Read-out in test [7]: Cytochrome P450 3A4 (Homo sapiens) (UniProt P08684)
The test is described as follows: LTEA_HepaRG_CYP3A4: Life Technologies and Expression Analysis (LTEA) Assay for CYP3A4 using HepaRG (AID 2283487). The method, boiled down:
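Differentiated HepaRG cells in serum-free induction medium exposed in duplicate for 48 h to 8 half-log concentrations up to 100 uM in 0.5% DMSO. CYP3A4 mRNA measured by qRT-PCR normalized to ACTB, GAPDH and POLR2A; bidirectional fit versus DMSO.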

Read-out in test [8]: DNA damage-inducible transcript 3 (DDIT3), DDIT3 (gene 1649)
Nature of the test: LTEA_HepaRG_DDIT3: Life Technologies and Expression Analysis (LTEA) Assay for DNA damage-inducible transcript 3 (DDIT3) using HepaRG (AID 2283488). In outline: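 HepaRG cells, 48 h after plating, exposed 48 h in serum-free induction medium to 8 half-log concentrations up to 100 uM in 0.5% DMSO, in duplicate. DDIT3 mRNA measured by TaqMan qRT-PCR, normalized to ACTB, GAPDH and POLR2A. Fitted bidirectionally against DMSO.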

Read-out in test [9]: Pro-epidermal growth factor (Homo sapiens) (UniProt P01133)
Nature of the test: LTEA_HepaRG_EGF: Life Technologies and Expression Analysis (LTEA) Assay for Epidermal growth factor (EGF) using HepaRG (AID 2283489). The method, boiled down:
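EGF expression changes in human HepaRG cells are scored by bidirectional fitting relative to 0.5% DMSO controls. Chemicals are tested at eight half-log concentrations up to 100 uM for 48 h in serum-free induction medium.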

Read-out in test [10]: Early growth response protein 1 (EGR1) transcription factor, EGR1 (gene 1958)
The test is described as follows: LTEA_HepaRG_EGR1: Life Technologies and Expression Analysis (LTEA) Assay for Early growth response protein 1 (EGR1) transcription factor using HepaRG (AID 2283490). The method, boiled down:
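Differentiated HepaRG cells in serum-free induction medium exposed 48 hours, duplicate, to 8 half-log concentrations up to 100 uM in 0.5% DMSO. EGR1 mRNA measured by TaqMan qRT-PCR, normalized to ACTB, GAPDH, POLR2A; bidirectional fit versus DMSO.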

Read-out in test [11]: Ezrin (EZR), EZR (gene 7430)
Nature of the test: LTEA_HepaRG_EZR: Life Technologies and Expression Analysis (LTEA) Assay for Ezrin (EZR) using HepaRG (AID 2283491). In outline:
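Differentiated human HepaRG cells, 48 h after plating, were exposed in serum-free induction medium for 48 hours to eight half-log concentrations up to 100 uM in 0.5% DMSO. EZR mRNA was measured by TaqMan qRT-PCR, normalized to ACTB, GAPDH and POLR2A, and fitted bidirectionally against DMSO.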

Read-out in test [12]: Cytochrome P450 3A7 (Homo sapiens) (UniProt P24462)
Nature of the test: LTEA_HepaRG_CYP3A7: Life Technologies and Expression Analysis (LTEA) Assay for CYP3A7 using HepaRG (AID 2283492). The method, boiled down:
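Cells were thawed, plated, cultured 48 h, then treated for a further 48 h with chemicals (eight-point half-log series from 100 uM, 0.5% DMSO). RNA was isolated and CYP3A7 expression quantified by qRT-PCR normalised to ACTB, GAPDH and POLR2A.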

Read-out in another test: CYP3A5 (gene 1577)
Nature of the test: LTEA_HepaRG_CYP3A5: Life Technologies and Expression Analysis (LTEA) Assay for CYP3A5 using HepaRG (AID 2283493). In outline: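 HepaRG cells, plated 48 h then in serum-free induction medium, dosed in duplicate for 48 h with eight half-log concentrations up to 100 uM in 0.5% DMSO. Gene mRNA by Fluidigm TaqMan qRT-PCR, normalized to ACTB, GAPDH, POLR2A.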

Read-out in test [13]: Fatty Acid-Binding Protein 1 (FABP1), FABP1 (gene 2168)
The test is described as follows: LTEA_HepaRG_FABP1: Life Technologies and Expression Analysis (LTEA) Assay for Fatty Acid-Binding Protein 1 (FABP1) using HepaRG (AID 2283494). The method, boiled down:
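Differentiated human HepaRG cells exposed 48 h in serum-free induction medium to eight half-log concentrations up to 100 uM (0.5% DMSO), duplicate. FABP1 mRNA by qRT-PCR, normalised to ACTB, GAPDH, POLR2A; bidirectional fitting against DMSO.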

Read-out in test [14]: Cytochrome P450 4A22 (Homo sapiens) (UniProt Q5TCH4)
The test is described as follows: LTEA_HepaRG_CYP4A22: Life Technologies and Expression Analysis (LTEA) Assay for Cytochrome P450 4A22 (CYP4A22) using HepaRG (AID 2283495). The method, boiled down: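 Cryopreserved HepaRG cells, plated and cultured 48 h, then switched to serum-free induction medium and treated 48 h (duplicates, up to 100 uM, half-log steps, 0.5% DMSO). Expression change of CYP4A22 was fitted bidirectionally against vehicle.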

Each structure is given as a SMILES string. Active and inactive are the calls of the source. How the source made its calls: active means hit-call score of the fitted dose curve at least 0.9, where 1 is the maximum; inactive means score below 0.9.

Sequence of Cytochrome P450 2C19 (Homo sapiens) (P33261 whole entry, looked up): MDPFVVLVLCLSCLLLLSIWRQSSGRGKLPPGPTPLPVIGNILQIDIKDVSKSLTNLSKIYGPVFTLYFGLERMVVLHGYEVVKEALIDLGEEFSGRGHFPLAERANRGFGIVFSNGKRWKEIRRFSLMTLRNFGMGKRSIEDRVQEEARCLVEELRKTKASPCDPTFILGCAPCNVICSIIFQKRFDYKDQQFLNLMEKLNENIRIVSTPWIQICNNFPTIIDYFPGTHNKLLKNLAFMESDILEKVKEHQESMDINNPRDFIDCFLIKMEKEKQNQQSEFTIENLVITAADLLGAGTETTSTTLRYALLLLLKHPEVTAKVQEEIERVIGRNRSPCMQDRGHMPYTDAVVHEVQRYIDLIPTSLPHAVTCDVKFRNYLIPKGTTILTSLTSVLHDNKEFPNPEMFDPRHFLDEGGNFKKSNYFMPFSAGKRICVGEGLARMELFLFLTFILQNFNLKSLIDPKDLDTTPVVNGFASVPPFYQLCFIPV
Sequence of Cytochrome P450 3A4 (Homo sapiens) (P08684 whole entry, looked up): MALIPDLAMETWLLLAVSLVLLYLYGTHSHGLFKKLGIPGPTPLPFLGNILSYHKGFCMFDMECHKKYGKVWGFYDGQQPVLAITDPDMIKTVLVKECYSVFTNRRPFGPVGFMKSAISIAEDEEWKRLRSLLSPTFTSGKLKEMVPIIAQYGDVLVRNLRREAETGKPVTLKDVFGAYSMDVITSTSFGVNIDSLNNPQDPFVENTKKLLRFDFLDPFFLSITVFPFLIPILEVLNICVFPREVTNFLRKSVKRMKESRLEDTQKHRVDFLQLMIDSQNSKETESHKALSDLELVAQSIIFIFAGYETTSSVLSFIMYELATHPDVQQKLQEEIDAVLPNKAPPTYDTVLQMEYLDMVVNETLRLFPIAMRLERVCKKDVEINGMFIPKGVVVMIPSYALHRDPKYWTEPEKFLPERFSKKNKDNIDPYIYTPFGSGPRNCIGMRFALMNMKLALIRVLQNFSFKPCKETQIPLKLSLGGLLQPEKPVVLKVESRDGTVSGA
Sequence of Cytochrome P450 3A7 (Homo sapiens) (P24462 whole entry, looked up): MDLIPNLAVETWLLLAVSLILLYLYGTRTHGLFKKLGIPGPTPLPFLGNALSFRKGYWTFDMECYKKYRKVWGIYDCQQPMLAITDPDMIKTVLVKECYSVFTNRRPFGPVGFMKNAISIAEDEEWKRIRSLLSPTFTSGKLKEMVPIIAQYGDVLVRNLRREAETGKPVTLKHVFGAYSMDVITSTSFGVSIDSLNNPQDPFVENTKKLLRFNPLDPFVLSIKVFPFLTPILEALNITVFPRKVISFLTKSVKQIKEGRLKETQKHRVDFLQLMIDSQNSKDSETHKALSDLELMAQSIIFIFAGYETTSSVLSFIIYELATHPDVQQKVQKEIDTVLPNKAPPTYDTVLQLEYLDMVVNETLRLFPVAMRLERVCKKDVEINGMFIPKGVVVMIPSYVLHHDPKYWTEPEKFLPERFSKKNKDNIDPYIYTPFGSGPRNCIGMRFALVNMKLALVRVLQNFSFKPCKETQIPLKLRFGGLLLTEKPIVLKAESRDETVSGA
Sequence of Caspase-3 (Homo sapiens) (P42574 whole entry, looked up): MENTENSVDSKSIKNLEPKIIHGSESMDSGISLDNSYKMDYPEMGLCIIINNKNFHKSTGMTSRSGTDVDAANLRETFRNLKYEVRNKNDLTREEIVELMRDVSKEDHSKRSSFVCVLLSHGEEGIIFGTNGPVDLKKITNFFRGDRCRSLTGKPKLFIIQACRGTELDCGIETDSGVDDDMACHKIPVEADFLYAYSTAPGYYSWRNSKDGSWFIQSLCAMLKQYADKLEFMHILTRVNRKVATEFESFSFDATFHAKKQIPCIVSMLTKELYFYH

In the case of `O=c1ccc(=O)[nH][nH]1`, the molecule was called inactive (in test [1]; in the test with Caspase-3 (Homo sapiens); in [2]; in [3]; in test [4]; in test [6]). In addition, the molecule was called inactive (with CYP2C8 (gene 1558); in the test with CYP2C9 (gene 1559); with CYP4A11 (gene 1579); in test [7]; in test [8]; in test [9]). Further, the outcome (in test [10]; in test [11]; in [12]; in the test with CYP3A5 (gene 1577); in test [13]; in test [14]) was inactive. Besides, the AC50 in test [5] is 4.2 µM (active); with CYP2E1 (gene 1571), 16 µM (active).
With `CNc1cnn(-c2cccc(C(F)(F)F)c2)c(=O)c1Cl`, the result (in [1]; with Caspase-3 (Homo sapiens); in test [2]; in test [4]; with CYP2C8 (gene 1558); with CYP2C9 (gene 1559)) was inactive. Besides, the molecule was classed as inactive (in the test with CYP4A11 (gene 1579); in test [8]; in test [10]; in [11]; in test [12]; in the test with CYP3A5 (gene 1577)). In test [14], the outcome was inactive. In addition, the AC50 was 6.1 µM (active) in test [3]; 6.51 µM (active) in [5]; 21.6 µM (active) in test [6]; 41.1 µM (active) in the test with CYP2E1 (gene 1571); 31.5 µM (active) in test [7]; 29.8 µM (active) in test [9]. Also, the AC50 in test [13] is 26 µM (active).
